The text below walks through data of PubChem BioAssay (Tox21).

SMILES strings stand for the structures. “And” between values parts separate entries of the source, which are not always exact repeats. Equal values may be shown once. Records with an inconclusive call do not appear. The source made the active and inactive calls. Unless noted, the call rests on the fitted dose curve; in most records, active means well fitted curve in the direction sought with a large enough effect in the repeat runs; inconclusive means weak or mixed curves; inactive means no such curve, though single readings can be large; an effect the other way counts as inactive or inconclusive.

A short description of experiment [1]: qHTS assay to identify small molecule antagonists of the glucocorticoid receptor (GR) signaling pathway - cell viability counter screen (AID 720693). Further: nearly all actives have a fitted effect of over 55% in size.
A short description of experiment [2]: qHTS assay for identifying genotoxic compounds that show differential cytotoxicity against isogenic chicken DT40 cell lines with known DNA damage response pathways - wild type cell line (AID 743012). Further: nearly all actives have a fitted effect of over 60% in size. Further: potency means the concentration at half of the fitted maximal effect. The gist of the method: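 Endpoint: CellTiter-Glo luminescence, 30 min RT. Cells: wild type DT40, 300/well. Exposure: compounds in DMSO, 40 h, 37 C/5% CO2, after ~0.5 h pre-incubation.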

Experiment [3] can be described thus: qHTS assay for identifying genotoxic compounds that show differential cytotoxicity against isogenic chicken DT40 cell lines with known DNA damage response pathways - Rev3 mutant cell line (AID 743014). Further: nearly all actives have a fitted effect of over 55% in size. Further: potency means the concentration at half of the fitted maximal effect.
Experiment [4] in a line: qHTS assay for identifying genotoxic compounds that show differential cytotoxicity against isogenic chicken DT40 cell lines with known DNA damage response pathways - Rad54/Ku70 mutant cell line (AID 743015). Further: nearly all actives have a fitted effect of over 60% in size. Further: potency means the concentration at half of the fitted maximal effect.
Experiment [5] can be described thus: qHTS assay to identify small molecule antagonists of the androgen receptor (AR) signaling pathway - cell viability counter screen (AID 743033; further: nearly all actives have a fitted effect of over 45% in size).
Experiment [6] can be described thus: qHTS assay to identify small molecule antagonists of the androgen receptor (AR) signaling pathway using the MDA cell line - cell viability counter screen (AID 743041; further: nearly all actives have a fitted effect of over 45% in size). The gist of the method:
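Using the breast carcinoma line MDA-kb2 AR-luc, test chemicals were co-incubated with R1881 for 16 h; CellTiter-Fluor reagent, added at 15.5 h, provided a fluorescence measure of live cells.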

Experiment [7] in a line: qHTS assay to identify small molecule antagonists of the thyroid receptor (TR) signaling pathway - cell viability counter screen (AID 743064). Further: nearly all actives have a fitted effect of over 50% in size. Further: potency means the concentration at half of the fitted maximal effect. The method in brief:
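In-well cytotoxicity read by CellTiter-Fluor (30 min, 37 C) following 23.5 h exposure of GH3 cells bearing a TRE-luciferase sensor. Compounds were added alongside 1 nM (final) T3 to drive TR transactivation.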

Experiment [8] can be described thus: qHTS assay to identify small molecule antagonists of the thyroid receptor (TR) signaling pathway (AID 743065). Further: nearly all actives have a fitted effect of over 55% in size. Further: potency means the concentration at half of the fitted maximal effect. The gist of the method:
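Antagonism measured as loss of luciferase signal in GH3 cells stably carrying a TRE-luciferase reporter, co-treated with compound and T3 (1 nM final) for 23.5 h at 37 C. Viability was read in the same well by CellTiter-Fluor.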

Experiment [9] has as its system thyroid hormone receptor (rat, GH3 cells). As to the kind of experiment: qHTS assay to identify small molecule agonists of the thyroid receptor (TR) signaling pathway (AID 743066; calls by dose curve).
Experiment [10] concerns the target Estrogen receptor (Homo sapiens) (UniProt P03372). Kind of experiment: qHTS assay to identify small molecule antagonists of the estrogen receptor alpha (ER-alpha) signaling pathway (AID 743069; active means well fitted curve in the direction sought with a large enough effect in the signal ratio in the repeat runs, not every such curve was filed as active; the % refers to the signal ratio). The method in brief: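 Fluorescence intensity from a beta-lactamase FRET substrate served as the read-out. Cells: HEK293 with stably integrated ER-alpha-UAS-bla reporter. Agonist 17beta-estradiol was co-added with compounds; incubation 18 hr at 37C, substrate 2 hr at room temperature.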

The nature of experiment [11]: qHTS assay to identify small molecule antagonists of the estrogen receptor alpha (ER-alpha) signaling pathway - cell viability counter screen (AID 743074; calls by dose curve; further: nearly all actives have a fitted effect of over 45% in size).
The target of experiment [12] is Estrogen receptor (Homo sapiens) (UniProt P03372). Kind of experiment: qHTS assay to identify small molecule agonists of the estrogen receptor alpha (ER-alpha) signaling pathway (AID 743075; calls by dose curve).
Experiment [13] shares this target. Kind of experiment: qHTS assay to identify small molecule agonists of the estrogen receptor alpha (ER-alpha) signaling pathway using the BG1 cell line (AID 743079). Further: nearly all actives have a fitted effect of over 20% in size. Further: potency means the concentration at half of the fitted maximal effect.
A short description of experiment [14]: qHTS assay to identify small molecule antagonists of the estrogen receptor alpha (ER-alpha) signaling pathway using the BG1 cell line (AID 743080; calls by dose curve;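 further: BG1 cells stimulated with 17beta-estradiol alongside compound; series mostly up to about 70 µM; nearly all actives have a fitted effect of over 25% in size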). The gist of the method:
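Readout is ONE-Glo luminescence, taken 30 min at room temperature after reagent addition, preceded by a CellTiter-Fluor viability read; BG1-Luc-4E2 cells had received compound and 17beta-estradiol for 21.5 h at 37 C.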

The nature of experiment [15]: qHTS assay to identify small molecule antagonists of the estrogen receptor alpha (ER-alpha) signaling pathway using the BG1 cell line - cell viability counter screen (AID 743081).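 Further: compound given together with 17beta-estradiol as the ER stimulus; series mostly up to about 70 µM; nearly all actives have a fitted effect of over 45% in size.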
The next experiment concerns the target Aromatase (Homo sapiens) (UniProt P11511). Kind of experiment: qHTS assay to identify aromatase inhibitors (AID 743083). Further: series mostly up to about 70 µM; nearly all actives have a fitted effect of over 55% in size.
In experiment [16] the target is Androgen receptor (Homo sapiens) (UniProt P10275). As to the kind of experiment: qHTS assay to identify small molecule antagonists of the androgen receptor (AR) signaling pathway (AID 743035; active means well fitted inhibition curve with a large enough effect in the signal ratio in the repeat runs, not every such curve was filed as active; the % refers to the signal ratio; further: potency means the concentration at half of the fitted maximal effect). The method in brief: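 R1881 agonist challenge of a HEK293 UAS-beta-lactamase AR reporter line in the presence of compound (16 h, 37C); signal taken as FRET fluorescence after 2 h with LiveBLAzer B/G substrate at room temperature.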

Experiment [17] shares this target. As to the kind of experiment: qHTS assay to identify small molecule agonists of the androgen receptor (AR) signaling pathway (AID 743036; active means well fitted activation curve with a large enough effect in the signal ratio in the repeat runs, with a control signal flat, not every such curve was filed as active; the % refers to the signal ratio). The gist of the method: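 Activation was read as beta-lactamase FRET signal from LiveBLAzer B/G substrate, added for 2 h at room temperature. Before that, GeneBLAzer AR-UAS-bla GripTite (HEK293) cells had 16 h compound exposure at 37C.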

The target is the same in experiment [18]. Kind of experiment: qHTS assay to identify small molecule agonists of the androgen receptor (AR) signaling pathway using the MDA cell line (AID 743040; further: nearly all actives have a fitted effect of over 20% in size; further: potency means the concentration at half of the fitted maximal effect). The method in brief: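 Stable MMTV-luciferase reporter in MDA-kb2 cells; note the promoter carries GR as well as AR response elements. 16 h compound treatment, 37C, 0% CO2; ONE-Glo luminescence endpoint.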

Experiment [19] shares this target. As to the kind of experiment: qHTS assay to identify small molecule antagonists of the androgen receptor (AR) signaling pathway using the MDA cell line (AID 743042; further: nearly all actives have a fitted effect of over 55% in size). The method in brief: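 Antagonist mode: compounds plus R1881 agonist added to MDA-kb2 AR-luc cells, incubated 16 h at 37C. Luciferase reporter luminescence quantified, with multiplexed CellTiter-Fluor readout for cell viability.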

Chain of Estrogen receptor (Homo sapiens) (P03372 whole entry, looked up): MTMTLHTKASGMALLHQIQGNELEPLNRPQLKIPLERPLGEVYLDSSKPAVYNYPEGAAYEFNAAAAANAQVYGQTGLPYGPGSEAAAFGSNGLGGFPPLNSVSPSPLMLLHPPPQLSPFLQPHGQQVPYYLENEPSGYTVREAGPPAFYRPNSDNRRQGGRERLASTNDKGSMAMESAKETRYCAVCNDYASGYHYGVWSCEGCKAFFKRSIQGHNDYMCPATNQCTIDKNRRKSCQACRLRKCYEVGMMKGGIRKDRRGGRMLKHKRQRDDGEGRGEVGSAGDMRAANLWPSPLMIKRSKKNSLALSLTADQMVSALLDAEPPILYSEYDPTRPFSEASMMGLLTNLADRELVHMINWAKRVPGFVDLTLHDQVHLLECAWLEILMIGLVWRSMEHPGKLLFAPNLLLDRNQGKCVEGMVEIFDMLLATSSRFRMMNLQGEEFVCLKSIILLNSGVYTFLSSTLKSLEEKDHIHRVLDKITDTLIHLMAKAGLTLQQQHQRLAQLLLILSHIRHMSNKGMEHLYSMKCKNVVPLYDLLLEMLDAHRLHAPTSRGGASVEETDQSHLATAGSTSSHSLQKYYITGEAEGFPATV
Chain of Aromatase (Homo sapiens) (P11511 whole entry, looked up): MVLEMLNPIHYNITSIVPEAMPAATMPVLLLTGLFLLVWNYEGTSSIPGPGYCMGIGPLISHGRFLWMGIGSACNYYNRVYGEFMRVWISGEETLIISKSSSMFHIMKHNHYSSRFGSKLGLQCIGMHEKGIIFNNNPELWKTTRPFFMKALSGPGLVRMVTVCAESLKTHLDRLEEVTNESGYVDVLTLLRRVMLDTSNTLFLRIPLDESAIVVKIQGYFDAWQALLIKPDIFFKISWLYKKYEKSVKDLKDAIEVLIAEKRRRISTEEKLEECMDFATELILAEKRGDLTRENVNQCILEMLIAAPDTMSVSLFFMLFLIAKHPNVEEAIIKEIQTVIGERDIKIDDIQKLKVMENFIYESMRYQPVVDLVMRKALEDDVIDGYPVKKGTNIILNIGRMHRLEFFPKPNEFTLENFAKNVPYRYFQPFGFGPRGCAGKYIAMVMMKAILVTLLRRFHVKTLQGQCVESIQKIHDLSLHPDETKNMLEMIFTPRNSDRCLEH
Chain of Androgen receptor (Homo sapiens) (P10275 whole entry, looked up): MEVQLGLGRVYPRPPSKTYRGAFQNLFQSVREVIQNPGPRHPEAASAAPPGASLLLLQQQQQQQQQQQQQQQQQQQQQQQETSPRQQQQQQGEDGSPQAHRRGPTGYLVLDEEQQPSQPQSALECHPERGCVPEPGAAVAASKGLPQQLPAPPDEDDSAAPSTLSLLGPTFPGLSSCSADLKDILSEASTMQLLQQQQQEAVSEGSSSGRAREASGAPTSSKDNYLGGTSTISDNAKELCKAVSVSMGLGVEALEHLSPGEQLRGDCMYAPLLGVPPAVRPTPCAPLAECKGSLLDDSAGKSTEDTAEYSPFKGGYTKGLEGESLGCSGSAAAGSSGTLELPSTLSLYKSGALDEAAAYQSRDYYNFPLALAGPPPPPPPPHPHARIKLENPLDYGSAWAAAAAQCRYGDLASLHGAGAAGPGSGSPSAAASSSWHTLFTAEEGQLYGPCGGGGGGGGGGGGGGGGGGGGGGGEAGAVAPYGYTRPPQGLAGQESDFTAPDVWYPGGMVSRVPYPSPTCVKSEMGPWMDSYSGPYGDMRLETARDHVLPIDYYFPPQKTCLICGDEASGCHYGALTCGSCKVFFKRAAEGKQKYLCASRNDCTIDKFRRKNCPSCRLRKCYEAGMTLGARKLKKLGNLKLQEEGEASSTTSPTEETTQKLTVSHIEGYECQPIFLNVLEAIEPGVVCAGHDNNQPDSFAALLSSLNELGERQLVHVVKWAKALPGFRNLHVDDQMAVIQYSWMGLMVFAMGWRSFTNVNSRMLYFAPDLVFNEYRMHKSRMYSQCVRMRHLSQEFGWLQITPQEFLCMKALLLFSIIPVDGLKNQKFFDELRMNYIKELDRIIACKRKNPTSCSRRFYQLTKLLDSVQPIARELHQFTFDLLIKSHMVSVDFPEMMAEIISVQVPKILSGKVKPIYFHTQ

As for `FC(F)(F)C(F)(F)C(F)(F)C(F)(F)C(F)(F)C(F)(F)CCI`, the Potency result in experiment [1], in [2], in experiment [3], in experiment [4], in [5] and in [6] was “inactive” each time. Besides, the Potency result in experiment [7], in experiment [8], in [9], in [10], in [12] and in experiment [13] was “inactive” throughout. Further, the Potency entry (in [14]; in [15]; with Aromatase (Homo sapiens)) was “inactive” each time. For the same molecule, the call in [11] was inactive.
`O=C(O)C(c1ccc(Cl)cc1)c1ccc(Cl)cc1`: the Potency entry in [1], in experiment [2], in experiment [3], in experiment [4], in experiment [5] and in [6] was “inactive” in each case. Further, the Potency result in [7], in experiment [8], in [9], in [12] and in experiment [15] was “inactive” in each case. The molecule was called inactive in [11].
Turning to `CCCCCCCCCCCCCCCBr`, the Potency result in experiment [1], in [2], in experiment [3], in experiment [4], in experiment [5] and in [6] was “inactive” each time. Besides, the Potency result in experiment [7], in experiment [8], in experiment [9], in experiment [10], in experiment [12] and in experiment [13] was “inactive” throughout. Also, the Potency entry (in [14]; in [15]; with Aromatase (Homo sapiens)) was “inactive” in each case. For the same molecule, the result in experiment [11] was inactive.
On to `CCC(C)N(C)C(=O)c1cc2ccccc2c(-c2ccccc2Cl)n1` (configuration not stated), for which the Potency result in [1], in experiment [5], in experiment [18], in [6], in experiment [9] and in [12] was “inactive” in each case. The Potency entry in experiment [13] and in [15] was “inactive” in each case. For the same molecule, the Potency in experiment [2] was 15.7 µM (active); in [3] it was 14 µM (active); in experiment [4], 14 µM (active); in experiment [16], 28.2 µM (active); in experiment [8] it was 35.2 µM (active). Further, the call in [17] and in experiment [11] was inactive.
As to `Nc1nc(N)c2nc(CNc3ccc(C(=O)N[C@@H](CCC(=O)O)C(=O)O)cc3)cnc2n1`, the Potency entry in experiment [1], in [5], in experiment [6], in experiment [7], in [9] and in [10] was “inactive” throughout. Besides, the Potency result (in [12]; in experiment [13]; in experiment [14]; in experiment [15]; with Aromatase (Homo sapiens)) was “inactive” each time. The Potency in experiment [2] is 11.9 µM (active); in [3] it was 13.3 µM (active); in [4], 23.7 µM (active) and 1.4 nM (active); in [8], 0.0571 µM (active). In addition, the molecule was called inactive in experiment [11].
Regarding `CCCOc1ccc2nc(NC(=O)OC)[nH]c2c1`, the Potency result in experiment [1], in experiment [5], in [18], in experiment [6], in experiment [19] and in experiment [9] was “inactive” each time. The Potency entry (in experiment [10]; in experiment [13]; in experiment [14]; in experiment [15]; in the experiment with Aromatase (Homo sapiens)) was “inactive” in each case. Also, the Potency was 0.237 µM (active) in experiment [2], 0.237 µM (active) in [3], 0.335 µM (active) in experiment [4] and 0.422 µM (active) in experiment [8]. Further, in [11], the outcome was inactive.
Take `Nc1ccc(C(=O)Nc2ccccc2N)cc1`: the Potency result in experiment [1], in experiment [5], in experiment [6], in experiment [9], in experiment [12] and in experiment [15] was “inactive” each time. The Potency result in the experiment with Aromatase (Homo sapiens) is “inactive”. The Potency in experiment [2] is 1.5 µM (active); in experiment [3], 0.422 µM (active); in experiment [4] it was 1.88 µM (active); in experiment [18] it was 10.6 µM (active); in experiment [7], 18.8 µM (active); in experiment [8], 29.8 µM (active). The Potency in [13] was 33.5 µM (active). Further, the molecule was called inactive in experiment [11].
As for `C=C(C)C(=O)OCCN(C)C`, the Potency entry in [1], in experiment [2], in experiment [3], in [4], in [5] and in experiment [6] was “inactive” in each case. For the same molecule, the Potency result in [7], in experiment [8], in experiment [9], in experiment [10], in experiment [12] and in experiment [13] was “inactive” throughout. The Potency result (in experiment [14]; in [15]; with Aromatase (Homo sapiens)) was “inactive” throughout. In addition, in experiment [11], the molecule was called inactive.
